The results in this text go back to PubChem BioAssay.

Values joined by “and” are separate entries in the source; they are usually repeats but may differ in a detail not shown here. Identical values can stand only once. Active and inactive are the calls of the source.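 How the source made its calls, unless noted: active means compounds whose cell count with miR-34 switched on is under 0.7 times the count with it off; inactive means the rest.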

Assay [1] in a line: sensitizers of A549 cells to miR-34 induction, primary screen, imaging, A549 dox-inducible miR-34, nuclei and caspase counts (AID 1347080). Further: test concentration not given here. The note with it: A549 miR-34 inducible, Hoechst nuclei count, 48 h.
Assay [2] in a line: survival rescue of mitochondrial mutant cells in low glucose, primary screen, MELAS cybrids, Rieske KO mouse fibroblasts, CellTiter-Glo (AID 1508586;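 active means mean z-score across replicates of 1.96 or higher in either the MELAS or the Rieske mutant cell line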;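 further: test concentration not given here; z relative to plate mean and SD of compound and empty wells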).
Assay [3] can be described thus: viability rescue of complex I mutant cybrids, primary screen, cell-based, galactose medium, ATP luminescence (AID 1645843;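 active means z-score of at least 1.8 in each of two replicates, scored against plate mean and spread of sample wells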;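 further: positive z means more ATP and so rescue of galactose-driven cybrid death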). The note with it: complex I mutant cybrid cells, 72 h, stronger effect = higher value.
The mark [4] stands for this setting: stronger effect = lower value, cell number ratio, induced over uninduced.
Where [5] appears, read: measured here: relative caspase fold change +Dox/-Dox.
[6] abbreviates: measured here: total cells with miR-34 induction, stronger effect = lower value.
The mark [7] stands for this setting: measured here: total cells without miR-34 induction.
Setting [8] is: MELAS cybrid survival, CellTiter-Glo 48 h, stronger effect = higher value.
Setting [9] is: Rieske KO mouse fibroblast survival, CellTiter-Glo 72 h.

Consider `Cc1ccc(Cn2nccc2NC(=O)Cn2cc(-c3ccc(F)cc3)cn2)o1`, for which the fold change in assay [1] (setting [4]) is 0.895 (inactive); in assay [1] (setting [5]), 0.589. Also, the figures for the cell count in assay [1] (setting [6]) and in assay [1] (setting [7]) were 8330 and 9310, respectively. The results for the z-score in assay [2] (setting [8]), in assay [2] (setting [9]) and in assay [3] were -0.0022 (inactive), -0.187 and 1.75 (inactive), respectively.

On to `Cc1cc(C)n(CCCNc2ncc(C)c(-c3cnn(C)c3)n2)n1`, for which the fold change was 0.893 (inactive) in assay [1] (setting [4]) and 1.21 in assay [1] (setting [5]). Further, the cell count in assay [1] (setting [6]) was found to be 8360; in assay [1] (setting [7]) it was 9370. For the same compound, the z-score in assay [2] (setting [8]) was -0.406 (inactive); in assay [2] (setting [9]), 0.144; in assay [3], -0.54 (inactive).

Regarding `O=C(Nc1cccnc1)C1CCN(C(=O)c2ccccc2Cl)CC1`, the fold change in assay [1] (setting [4]) was 0.886 (inactive); in assay [1] (setting [5]), 1.9. The values for the cell count in assay [1] (setting [6]) and in assay [1] (setting [7]) were 8890 and 10000, respectively. The z-score in assay [2] (setting [8]) was 0.0994 (inactive); in assay [2] (setting [9]), -0.159; in assay [3], -0.045 (inactive).

For the compound `Cc1ccc2c(C(=O)N3C[C@H]4CC[C@H]3C4)cc(-c3cnn(C(C)(C)C)c3)nc2c1`, the results for the fold change in assay [1] (setting [4]) and in assay [1] (setting [5]) were 0.854 (inactive) and 1.66, respectively. In addition, the values for the cell count in assay [1] (setting [6]) and in assay [1] (setting [7]) were 6940 and 8130, respectively. In addition, the values for the z-score in assay [2] (setting [8]), in assay [2] (setting [9]) and in assay [3] were -0.72 (inactive), 0.542 and 1.56 (inactive), respectively.

In the case of `CCN(CC)C(=O)[C@]1(c2ccccc2)CC1CN` (stereo not given in full), the fold change in assay [1] (setting [4]) is 0.994 (inactive) and 0.915 (inactive); in assay [1] (setting [5]), 2.55 and 0.784. The cell count in assay [1] (setting [6]) is 10600 and 8120; in assay [1] (setting [7]), 10700 and 8880. Besides, the z-score in assay [2] (setting [8]) is -0.247 (inactive); in assay [2] (setting [9]) it was -0.165; in assay [3], 0.315 (inactive).

As for `OC1(CNc2ncnc3nc[nH]c23)C2CC3CC(C2)CC1C3` (stereo not given), the fold change in assay [1] (setting [4]) was 0.887 (inactive); in assay [1] (setting [5]), 0.873. The cell count in assay [1] (setting [6]) is 8560; in assay [1] (setting [7]) it was 9650. For the same compound, the z-score in assay [2] (setting [8]) was -0.357 (inactive); in assay [2] (setting [9]), -0.0569; in assay [3] it was -0.575 (inactive).

As for `O=S(=O)(Nc1cc(-c2cccs2)nn1-c1ccc(F)cc1)c1cccc(F)c1`, the fold change in assay [1] (setting [4]) is 0.903 (inactive); in assay [1] (setting [5]) it was 0.956. The cell count in assay [1] (setting [6]) is 7390; in assay [1] (setting [7]) it was 8190. Also, the z-score in assay [2] (setting [8]) was 0.0617 (inactive); in assay [2] (setting [9]) it was 0.524; in assay [3], -1.46 (inactive).

Take `CCN(CC)S(=O)(=O)c1cc(C(=O)Nc2ccccc2C(=O)O)ccc1Br`: the fold change in assay [1] (setting [4]) was 0.904 (inactive); in assay [1] (setting [5]), 0.416. For the same compound, the cell count in assay [1] (setting [6]) was determined as 8290; in assay [1] (setting [7]), 9170. Also, the z-score in assay [2] (setting [8]) is -0.577 (inactive); in assay [2] (setting [9]), 0.639; in assay [3], 0.82 (inactive).

As for `NCCCNc1ccccc1[N+](=O)[O-]`, the fold change in assay [1] (setting [4]) was 0.945 (inactive); in assay [1] (setting [5]) it was 0.463. The cell count was determined as 8170 in assay [1] (setting [6]) and 8640 in assay [1] (setting [7]). Besides, the z-score is -0.896 (inactive) in assay [2] (setting [8]), 0.0452 in assay [2] (setting [9]) and 0.19 (inactive) in assay [3].

As to `O=C(OC1Cc2c(O)cc(O)cc2OC1c1cc(O)c(O)c(O)c1)c1cc(O)c(O)c(O)c1` (stereo not given), the fold change in assay [1] (setting [4]) is 0.855 (inactive) and 0.924 (inactive); in assay [1] (setting [5]), 1.5 and 0.635. In addition, the cell count in assay [1] (setting [6]) was 9030 and 8300; in assay [1] (setting [7]), 10600 and 8990. Besides, the results for the z-score in assay [2] (setting [8]), in assay [2] (setting [9]) and in assay [3] were -0.179 (inactive), -0.151 and -1.44 (inactive), respectively.

Take `NC(N)=NCC(=O)O`: the fold change was 0.926 (inactive) in assay [1] (setting [4]) and 0.467 in assay [1] (setting [5]). Further, the cell count was found to be 8690 in assay [1] (setting [6]) and 9380 in assay [1] (setting [7]). Further, the z-score in assay [2] (setting [8]) is 0.863 (inactive); in assay [2] (setting [9]), 0.0822; in assay [3] it was 0.15 (inactive).

On to `COC1C=CO[C@@]2(C)Oc3c(C)c(O)c4c(O)c(c(C=NN5CCN(C6CCCC6)CC5)c(O)c4c3C2=O)NC(=O)C(C)=CC=CC(C)C(O)C(C)C(O)C(C)C(OC(C)=O)C1C` (stereo not given in full), for which the fold change was 1.26 (inactive) and 0.937 (inactive) in assay [1] (setting [4]); 1.41 and 0.74 in assay [1] (setting [5]). For the same compound, the cell count is 6670 and 7260 in assay [1] (setting [6]); 5310 and 7750 in assay [1] (setting [7]). Besides, the figures for the z-score in assay [2] (setting [8]), in assay [2] (setting [9]) and in assay [3] were -0.432 (inactive), -0.0629 and 0.32 (inactive), respectively.

`O=C(O)CCC(=O)Nc1ccc(Br)cn1`: the fold change was 0.858 (inactive) in assay [1] (setting [4]) and 0.548 in assay [1] (setting [5]). Also, the cell count in assay [1] (setting [6]) was determined as 8810; in assay [1] (setting [7]), 10300. Also, the z-score in assay [2] (setting [8]) is 0.399 (inactive); in assay [2] (setting [9]), -0.113; in assay [3], 0.275 (inactive).

For the compound `CCn1ncc(NC(=O)Cn2cc(-c3ncnc4ccsc34)cn2)n1`, the values for the fold change in assay [1] (setting [4]) and in assay [1] (setting [5]) were 0.848 (inactive) and 1.75, respectively. The cell count in assay [1] (setting [6]) was 8160; in assay [1] (setting [7]), 9620. Also, the z-score in assay [2] (setting [8]) was -0.432 (inactive); in assay [2] (setting [9]), -0.147; in assay [3], -0.53 (inactive).

Turning to `O=C(O)Cc1cc(=O)[nH]c(=O)[nH]1`, the figures for the fold change in assay [1] (setting [4]) and in assay [1] (setting [5]) were 0.898 (inactive) and 0.239, respectively. Further, the results for the cell count in assay [1] (setting [6]) and in assay [1] (setting [7]) were 8760 and 9760, respectively. Besides, the z-score is 0.622 (inactive) in assay [2] (setting [8]), -0.242 in assay [2] (setting [9]) and -0.13 (inactive) in assay [3].

As to `CC1(C)CC(Nc2nccc(-c3cnn(-c4ccccc4)c3)n2)CC(C)(C)N1`, the fold change in assay [1] (setting [4]) was 0.881 (inactive); in assay [1] (setting [5]), 3.09. In addition, the cell count in assay [1] (setting [6]) came out at 4870; in assay [1] (setting [7]), 5530. For the same compound, the z-score in assay [2] (setting [8]) was -0.228 (inactive); in assay [2] (setting [9]), 0.372; in assay [3], 3.44 (active).

For the compound `O=[N+]([O-])c1ccc2[nH]ncc2c1`, the fold change in assay [1] (setting [4]) is 0.885 (inactive); in assay [1] (setting [5]) it was 0.558. Besides, the values for the cell count in assay [1] (setting [6]) and in assay [1] (setting [7]) were 8690 and 9820, respectively. For the same compound, the figures for the z-score in assay [2] (setting [8]), in assay [2] (setting [9]) and in assay [3] were 0.727 (inactive), -0.415 and -0.195 (inactive), respectively.

For `O=C(NCCc1ccco1)c1cc(C2CC2)[nH]n1`, the fold change was 0.916 (inactive) in assay [1] (setting [4]) and 1.14 in assay [1] (setting [5]). Further, the values for the cell count in assay [1] (setting [6]) and in assay [1] (setting [7]) were 9380 and 10200, respectively. For the same compound, the z-score in assay [2] (setting [8]) was 0.356 (inactive); in assay [2] (setting [9]), 0.504; in assay [3], -0.495 (inactive).

`O=C(O)CCCCCNC(=O)NC1CCCCC1`: the fold change in assay [1] (setting [4]) is 0.882 (inactive); in assay [1] (setting [5]), 0.38. The cell count worked out at 9190 in assay [1] (setting [6]) and 10400 in assay [1] (setting [7]). The figures for the z-score in assay [2] (setting [8]), in assay [2] (setting [9]) and in assay [3] were -0.568 (inactive), 0.057 and 0.68 (inactive), respectively.

On to `CN(C)CCOc1ccc(C(=C(CCCl)c2ccccc2)c2ccccc2)cc1`, for which the fold change was 0.778 (inactive) and 1.03 (inactive) in assay [1] (setting [4]); 1.46 and 0.374 in assay [1] (setting [5]). For the same compound, the cell count is 3730 and 7050 in assay [1] (setting [6]); 4790 and 6850 in assay [1] (setting [7]). Moreover, the z-score in assay [2] (setting [8]) is -0.446 (inactive); in assay [2] (setting [9]), -0.000629; in assay [3] it was -1.88 (inactive).
